Consider 46 molecules from PubChem BioAssay AID1259415 (National Center for Advancing Translational Sciences (NCATS), 2018).

The campaign covered roughly 410,000 compounds. About 18,000 (4.4%) were called active. Not shown: some 7% with an inconclusive outcome. This excerpt belongs to a sample that is enriched for actives. A number with no mark means an inactive call. Cut-off read from the data, not from the text of the source: active = activity change below about -60%; inconclusive = no clear call, values can overlap the other calls; inactive = above about -39%.
% is set by controls: 0 for no effect and ±100 for the full control effect.

A short description of the assay: qHTS Assay for inhibitors of the human cytomegalovirus (HCMV). The settings on record: HFF cells, HCMV-luciferase reporter, 72 h; at 57.5 µM; hits give low values. From the text:
NCGC Assay Overview: Infection with human cytomegalovirus (HCMV) continues to pose significant threats for pregnant women and immunocompromised hosts. HCMV causes serious morbidity and mortality in transplant recipients, and congenital HCMV is the leading infectious cause of mental retardation and deafness in children. In the 1990s, the annual costs associated with the disease burden of congenital CMV were estimated at around $2 billion. A HCMV vaccine is not available yet and HCMV therapies result in intolerable side effects and emergence of drug resistant viruses. […] Towards this goal we have developed and characterized a luciferase HCMV reporter that was initially used in 96 well plates and then optimized to 1536-well plates for utilization in screening of the MLSMR collection, the NGCG diversity collection and the NCGC Pharmaceutical Collection of approved and investigational drugs.
NCGC Assay Protocol Summary:
This is a cell-based assay for HCMV inhibition in HFFs cells. The screening used 2 compound doses and the HCMV-luciferase at MOI of 1 PFU/cell. Cells were treated and infected with HCMV. At 72 h post infection cell lysates were collected and luciferase activity was determined using the Glomax-Multi + Detection System (Promega, Madison, WI). Data were normalized to the controls for basal activity (buffer only) and known HCMV inhibitors Salinmoycin.
1536-well assay protocol for the assay:
(1) Add 3 ul CMV/HFF cell culture. 1000 cells/well in DMEM nirmal media.
(2) Incubate 16 hr at 37C.
(3) Add 23 nl control compound, 10uM of Salinomycin.
(4) Add 23 nl compounds in DMSO solution.
(5) Add 3 ul CMV suspension. Final 1 puf/ul, Virus stock 2000pfu/ul
(6) Incubate 72 hrs at 37C.
(7) Add 4 ul OneGlo Luc Reagent.
(8) Incubate 5 min at room temperature.
In general terms: qHTS replaces the single test concentration by a dilution series.
For the molecule `Cc1ccc(S(=O)(=O)N2CCN(Cc3cccc(C)c3O)CC2)cc1`, the activity change, negative = inhibition is -3.34%.
The same measure for `COc1ccc(SSc2ccc(OC)cc2C(=O)O)c(C(=O)O)c1`: 4.79%; for `Cc1nc2ccccc2cc1OCc1ccc(F)cc1`: -82.9% (active); for `CCOc1ccc(CCNC(=O)c2c(C)oc3ncn(C)c(=O)c23)cc1`: -13.7%.
The same measure for `COc1ccc(NC(=O)NC(C)c2c(-n3cccc3)sc(C)c2C)cc1OC` (stereo unspecified): -77.2% (active); for `Cn1c(CCN2CCN(c3ccccn3)CC2)nc2cc(NS(=O)(=O)c3ccc(F)cc3)ccc21`: -85.1% (active); for `Cc1ccccc1NC(=O)Cn1c(=O)n(Cc2ccco2)c(=O)c2ccc(C(=O)NC3CCCC3)cc21`: 36.1%.
On to `Cc1ccc(Cl)cc1N1CCN(C(=O)CN2C(=O)COc3ccc(S(=O)(=O)N4CCOCC4)cc32)CC1`, for which the activity change, negative = inhibition is 6.7%.
The same measure for `CN1CCN(CCCNC(=O)c2ccc(/C=C3\Oc4ccccc4N(Cc4ccc(Cl)cc4)C3=O)cc2)CC1`: -110% (active); for `COc1ccc(C(=O)/C=C/c2ccc(-c3ccccc3)cc2)cc1CSCC(=O)O`: -1.55%.
In the case of `COc1ccc(OC)c(CNC(=O)CN2C(=O)CCn3nc(-c4cn(C)c5ccccc45)cc32)c1`, the activity change, negative = inhibition is 3.11%.
For the molecule `COc1cccc(CNS(=O)(=O)c2csc(C(N)=O)c2)c1`, the activity change, negative = inhibition was -30.1%.
Consider `CCOc1ccccc1NC(=O)Cn1c2ncccc2c(=O)n1-c1ccc(C)c(C)c1`, for which the activity change, negative = inhibition is -10.1%.
`Cc1cc(N=CC2=C(O)CCCC2=O)no1`: the activity change, negative = inhibition was 2.05%.
Consider `COc1ccc(-c2csc(NC(=O)c3ccc(N4C(=O)CCC4=O)cc3)n2)cc1OC`, for which the activity change, negative = inhibition was -70.7% (active).
With `O=c1c2ccccc2n(Cc2cccc(Cl)c2)c(=O)n1Cc1ccccc1` the figure was -14.5%; with `Cc1ccc(Cc2nnc(SCC(=O)Nc3ccccc3C)[nH]c2=O)cc1`, -1.67%; with `Cc1cc(C)cc(NC(=O)Cn2c(=O)c3ccccc3n3nncc23)c1`, 2.01%.
With `Cc1noc(C)c1C(=O)NC(C)c1ccc2c(c1)OCO2` (stereo unspecified) the figure was 59.8%; with `COc1ccc(OC)c(C2C3=C(N=c4s/c(=C\c5cccc(O)c5)c(=O)n42)c2ccccc2CC3)c1` (stereo unspecified), -92.5% (active).
With `CC(=O)c1cc(C#N)c(N2CCCCC2)nc1C` the figure was -92.4% (active); with `CC(Nc1ccc(-c2nc(-c3ccco3)no2)cc1[N+](=O)[O-])c1ccccc1` (stereo unspecified), 41.2%; with `O=C(CSc1ccc(/C=N/NC(=O)c2cccc(F)c2)o1)Nc1ccccc1`, -21.6%.
Take `Cc1ccc2c(c1)N(CC(=O)N1CCCC(C)C1)C(=O)CO2` (stereo unspecified): the activity change, negative = inhibition is -22.2%.
With `CC(=O)c1ccc(OCC(=O)N(C)C2CCS(=O)(=O)C2)cc1` (stereo unspecified) the figure was -17%; with `Cc1cc(C)cc(NC(=O)Cc2csc(C)n2)c1`, 53.8%.
With `Cc1ccc2nc(-c3ccc(C)c(NC(=O)Cc4ccccc4)c3)oc2c1` the figure was 38%; with `Cc1ccccc1NC(=O)c1cc2c([nH]c1=O)CC(C)(C)CC2=O`, 43%.
Consider `CCOC(=O)C(O)(c1ccc(NC(=O)c2ccco2)c(OC)c1)C(F)(F)F` (stereo unspecified), for which the activity change, negative = inhibition is 8.29%.
The same measure for `COc1ccc(S(=O)(=O)N2CCN(CC(=O)N3CCOCC3)CC2)cc1OC`: 4.11%; for `COc1ccccc1/C=C/C1=NC(=C\N(C)C)/C(=O)O1`: 64.2%; for `O=C(/C=C/c1cccs1)c1cc(Cl)ccc1OC(=O)N1CCOCC1`: -92.8% (active).
With `Cc1cc(C)cc(OCC(=O)Nc2c(C(=O)c3ccccc3)oc3ccccc23)c1` the figure was 0.353%; with `Cc1cc(=O)n2[nH]c(-c3sccc3-n3c(C)ccc3C)cc2n1`, -64.1% (active); with `CCc1nc2onc(C)c2c(=O)n1CC(=O)O`, 9.29%.
With `COc1ccccc1OCCCn1c(-c2ccc(Cl)cc2)nc2ccccc2c1=O` the figure was 39.4%.
`CC(Sc1ccc(S(=O)(=O)N2CCN(C)CC2)cn1)C(=O)NC1CCCC(C)C1C` (stereo unspecified): the activity change, negative = inhibition was -4.06%.
For the molecule `COc1ccccc1/C=C/c1nc(C#N)c(NC(C)c2ccccc2)o1` (stereo unspecified), the activity change, negative = inhibition was 81.4%.
With `COc1cc(C(=O)N(Cc2ccc(C(C)C)cc2)C2CCS(=O)(=O)C2)cc(OC)c1OC` (stereo unspecified) the figure was 11.7%; with `COc1ccc(NC(=O)C2CCCN(S(=O)(=O)c3c(C)[nH]c(=O)[nH]c3=O)C2)c(OC)c1` (stereo unspecified), 10.4%.
With `c1ccc(CSCCc2ccncc2)cc1`, the activity change, negative = inhibition was -24.8%.
Consider `Cc1cccc(Cn2c(SCc3ccc(C(=O)N4CCC(C)CC4)cc3)nc3ccncc32)c1`, for which the activity change, negative = inhibition was -62.6% (active).
With `Cc1[nH]c(=O)c(C(=O)/C=C/c2ccccc2)c2c1CCCC2` the figure was -104% (active); with `Cc1cccc(C(=O)N2CCc3cc(CNC(=O)Cc4ccc(F)cc4)ccc32)c1`, 5.96%; with `Cc1ccc(-c2cc(-c3coc4ccccc4c3=O)c3c(n2)-c2cc(Cl)ccc2OC3)cc1`, 21.6%.
The same measure for `COc1ccc(-c2ccc(Nc3ccc(S(=O)(=O)N4CCCC4)cc3)nn2)cc1OC`: -67% (active).
